For some of these results: Measured potencies and affinities stand elsewhere.
How the values were obtained:
Parameters in all cases: scale not given: direction of the effect not stated beside the values
[1] = target: Protein translocase subunit SecA (Escherichia coli (strain K12)) (UniProt P10408); assay: Assay to Identify E. coli SecA ATPase Inhibitors; format: functional; conditions: 30 µM
[2] = target: T1, Ubiquitin-activating enzyme e1, putative (Leishmania donovani (strain BPK282A1)) (UniProt E9BSI1); assay: Leishmania donovani Ubiquitin Activating Enzyme (LdE1); format: functional; conditions: 30 µM
T1 sequence (whole entry): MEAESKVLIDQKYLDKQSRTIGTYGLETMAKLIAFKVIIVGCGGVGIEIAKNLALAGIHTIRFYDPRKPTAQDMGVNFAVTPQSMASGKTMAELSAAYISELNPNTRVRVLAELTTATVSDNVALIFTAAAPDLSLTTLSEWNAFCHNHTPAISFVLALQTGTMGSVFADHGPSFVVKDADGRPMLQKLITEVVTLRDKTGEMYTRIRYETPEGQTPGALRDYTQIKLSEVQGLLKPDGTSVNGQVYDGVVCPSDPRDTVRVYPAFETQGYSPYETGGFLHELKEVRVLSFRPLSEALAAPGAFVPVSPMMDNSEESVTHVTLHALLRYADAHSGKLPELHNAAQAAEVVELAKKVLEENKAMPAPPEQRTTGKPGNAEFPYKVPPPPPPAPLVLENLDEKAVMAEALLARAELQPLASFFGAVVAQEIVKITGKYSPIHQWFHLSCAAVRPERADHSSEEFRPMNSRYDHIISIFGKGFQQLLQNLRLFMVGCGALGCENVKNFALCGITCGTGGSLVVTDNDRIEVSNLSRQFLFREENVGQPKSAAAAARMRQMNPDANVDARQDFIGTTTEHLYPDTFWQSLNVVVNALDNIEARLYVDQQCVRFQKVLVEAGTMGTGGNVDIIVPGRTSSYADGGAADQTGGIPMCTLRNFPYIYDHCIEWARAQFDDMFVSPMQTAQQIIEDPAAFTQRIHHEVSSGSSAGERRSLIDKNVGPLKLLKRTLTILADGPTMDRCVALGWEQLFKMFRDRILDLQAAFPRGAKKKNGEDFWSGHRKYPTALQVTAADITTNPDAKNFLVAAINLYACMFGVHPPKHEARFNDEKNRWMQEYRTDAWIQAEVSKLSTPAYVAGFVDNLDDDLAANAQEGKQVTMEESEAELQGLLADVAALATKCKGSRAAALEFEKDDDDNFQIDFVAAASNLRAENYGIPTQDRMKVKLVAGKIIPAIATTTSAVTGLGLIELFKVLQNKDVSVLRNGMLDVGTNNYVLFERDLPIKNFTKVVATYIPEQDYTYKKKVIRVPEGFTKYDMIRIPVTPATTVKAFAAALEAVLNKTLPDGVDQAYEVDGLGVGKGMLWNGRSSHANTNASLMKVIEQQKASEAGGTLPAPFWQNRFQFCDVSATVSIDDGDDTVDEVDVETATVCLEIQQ

[3] = target: AMP-activated protein kinase, AMPK (Homo sapiens) (UniProt P54646+O43741+P54619+Q9UGJ0+Q9Y478+Q13131+Q9UGI9); assay: AMP-dependent Kinase enzyme assay. An in vitro enzyme assay that detects ADP turnover that is directly proportional to AMPK activity. This uses naive AMPK that is activated during the assay with MK-8722; format: functional; conditions: 30 µM
[4] = target: Sialic acid-binding Ig-like lectin 9 (Homo sapiens) (UniProt Q9Y336); assay: Hs-Siglec9 ALPHAscreen SOP 20170721; conditions: 10 µM
Trypanosoma cruzi = assay: Trypanosoma cruzi phosphomannomutase and mannose-1-phosphate guanylyltransferase assay; format: functional; conditions: 10 µM
[5] = target: T2, Arginase-2, mitochondrial (Homo sapiens) (UniProt P78540); assay: in vitro enzyme assay to detect the production of urea directly proportional to the activity of Arginase II; format: functional; conditions: 33.3 µM; note: in the data most compounds retested in dose-response had high values
T2 sequence (whole entry): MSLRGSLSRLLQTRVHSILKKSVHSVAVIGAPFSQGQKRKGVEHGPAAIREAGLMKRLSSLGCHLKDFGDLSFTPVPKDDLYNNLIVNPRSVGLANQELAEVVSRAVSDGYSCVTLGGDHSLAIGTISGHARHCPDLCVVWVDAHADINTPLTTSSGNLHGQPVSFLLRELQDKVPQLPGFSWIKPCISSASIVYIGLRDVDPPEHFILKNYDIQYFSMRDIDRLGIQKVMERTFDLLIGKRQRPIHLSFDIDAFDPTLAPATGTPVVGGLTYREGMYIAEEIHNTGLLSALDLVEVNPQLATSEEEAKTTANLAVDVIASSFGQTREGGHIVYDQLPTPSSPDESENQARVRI

[6] = target: T3, Proteasome subunit beta (Trypanosoma cruzi) (UniProt O96673); assay: Trypanosoma cruzi proteasome chymotrypsin-like activity (TcProtChymo) assay.; note: in the data most compounds retested in dose-response had high values; format: functional; conditions: 9.37 µM
T3 sequence (whole entry): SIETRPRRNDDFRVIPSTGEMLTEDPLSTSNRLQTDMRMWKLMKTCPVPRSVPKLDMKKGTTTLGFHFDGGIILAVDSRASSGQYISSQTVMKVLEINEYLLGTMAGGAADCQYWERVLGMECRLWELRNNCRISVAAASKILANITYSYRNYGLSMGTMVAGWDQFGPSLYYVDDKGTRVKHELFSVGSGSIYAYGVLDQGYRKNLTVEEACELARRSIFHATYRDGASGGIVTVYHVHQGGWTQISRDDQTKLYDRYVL

Homo sapiens = organism: Homo sapiens; assay: To identify inhibition of the IFN signalling (Jak-Stat) pathway via expression of an eGFP reporter gene under the control of an IFN-stimulated response element (ISRE) containing MxA promoter.; format: functional; conditions: 30 µM
[7] = target: T4, Tyrosyl-tRNA synthetase, putative (Trypanosoma cruzi (strain CL Brener)) (UniProt Q4DSP6); assay: Trypanosoma cruzi tyrosyl tRNA synthetase (TcYRS) _High Tyrosine SOP; format: functional; conditions: 30 µM; note: in the data most compounds retested in dose-response had high values
T4 sequence (whole entry): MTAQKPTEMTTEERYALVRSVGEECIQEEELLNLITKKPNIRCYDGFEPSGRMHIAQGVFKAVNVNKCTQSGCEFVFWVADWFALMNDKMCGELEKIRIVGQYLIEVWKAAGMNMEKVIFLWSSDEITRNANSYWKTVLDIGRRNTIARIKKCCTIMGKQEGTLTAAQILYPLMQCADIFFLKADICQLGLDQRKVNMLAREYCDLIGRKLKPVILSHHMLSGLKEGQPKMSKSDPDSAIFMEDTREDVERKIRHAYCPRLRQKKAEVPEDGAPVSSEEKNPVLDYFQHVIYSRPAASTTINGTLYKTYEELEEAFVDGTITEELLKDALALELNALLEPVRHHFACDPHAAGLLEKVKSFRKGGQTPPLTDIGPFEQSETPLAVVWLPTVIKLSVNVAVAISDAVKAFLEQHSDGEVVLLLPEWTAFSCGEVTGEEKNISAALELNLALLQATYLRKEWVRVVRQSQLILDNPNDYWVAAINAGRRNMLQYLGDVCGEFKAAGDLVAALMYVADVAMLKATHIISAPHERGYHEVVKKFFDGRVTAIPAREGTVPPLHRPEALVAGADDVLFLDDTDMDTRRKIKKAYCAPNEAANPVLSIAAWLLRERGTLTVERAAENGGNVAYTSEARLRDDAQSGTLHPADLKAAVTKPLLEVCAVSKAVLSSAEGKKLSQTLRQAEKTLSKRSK

[8] = target: T4, Tyrosyl-tRNA synthetase, putative (Trypanosoma cruzi (strain CL Brener)); assay: Trypanosoma cruzi tyrosyl tRNA synthetase (TcYRS) SOP; format: functional; conditions: 30 µM
[9] = target: Chromo domain-containing protein 1 (Saccharomyces cerevisiae (strain ATCC 204508 / S288c) (Baker's yeast)) (UniProt P32657); assay: ScCHD-1 Enzyme Inhibition Assay; format: functional; conditions: 30 µM; note: in the data most compounds retested in dose-response had high values
Chromo domain-containing protein 1 (Saccharomyces cerevisiae (strain ATCC 204508 / S288c) (Baker's yeast)), sequence (P32657 whole entry, the tested form may be a part): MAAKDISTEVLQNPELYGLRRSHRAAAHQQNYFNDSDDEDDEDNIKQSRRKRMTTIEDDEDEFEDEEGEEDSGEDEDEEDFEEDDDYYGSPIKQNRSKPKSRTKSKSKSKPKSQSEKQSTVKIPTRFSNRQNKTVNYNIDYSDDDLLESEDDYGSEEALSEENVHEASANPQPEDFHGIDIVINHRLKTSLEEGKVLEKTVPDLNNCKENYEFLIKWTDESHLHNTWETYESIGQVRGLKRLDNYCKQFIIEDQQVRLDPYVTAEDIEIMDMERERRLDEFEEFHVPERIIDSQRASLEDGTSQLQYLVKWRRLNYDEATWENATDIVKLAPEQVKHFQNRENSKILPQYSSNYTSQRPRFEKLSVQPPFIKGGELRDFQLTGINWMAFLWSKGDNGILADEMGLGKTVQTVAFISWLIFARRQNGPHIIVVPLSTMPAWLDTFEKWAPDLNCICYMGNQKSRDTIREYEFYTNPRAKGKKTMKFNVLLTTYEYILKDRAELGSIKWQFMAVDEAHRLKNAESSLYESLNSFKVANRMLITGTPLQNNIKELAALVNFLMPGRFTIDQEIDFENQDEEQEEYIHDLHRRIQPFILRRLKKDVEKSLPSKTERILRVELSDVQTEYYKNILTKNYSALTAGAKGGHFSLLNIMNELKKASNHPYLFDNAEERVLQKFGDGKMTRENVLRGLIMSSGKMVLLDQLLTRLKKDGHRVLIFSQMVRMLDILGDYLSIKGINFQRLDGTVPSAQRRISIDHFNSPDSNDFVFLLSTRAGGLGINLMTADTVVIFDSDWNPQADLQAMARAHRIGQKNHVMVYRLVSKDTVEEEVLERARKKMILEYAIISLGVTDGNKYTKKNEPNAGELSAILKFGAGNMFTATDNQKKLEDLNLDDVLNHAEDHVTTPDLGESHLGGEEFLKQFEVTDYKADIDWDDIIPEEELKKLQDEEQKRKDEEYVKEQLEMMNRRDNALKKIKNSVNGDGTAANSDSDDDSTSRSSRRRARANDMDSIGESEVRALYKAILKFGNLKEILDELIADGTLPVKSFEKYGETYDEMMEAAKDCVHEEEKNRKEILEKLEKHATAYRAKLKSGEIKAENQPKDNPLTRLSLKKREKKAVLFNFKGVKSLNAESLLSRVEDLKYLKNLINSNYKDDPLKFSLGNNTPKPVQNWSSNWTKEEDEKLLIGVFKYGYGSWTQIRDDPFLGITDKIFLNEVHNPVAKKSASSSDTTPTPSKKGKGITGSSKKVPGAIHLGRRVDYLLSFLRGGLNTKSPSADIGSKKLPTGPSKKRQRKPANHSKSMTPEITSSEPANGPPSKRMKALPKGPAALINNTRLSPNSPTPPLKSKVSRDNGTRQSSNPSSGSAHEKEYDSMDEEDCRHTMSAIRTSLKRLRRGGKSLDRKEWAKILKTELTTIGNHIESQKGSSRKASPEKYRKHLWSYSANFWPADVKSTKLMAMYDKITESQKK

Sialic acid-binding Ig-like lectin 9 (Homo sapiens), sequence (Q9Y336 whole entry): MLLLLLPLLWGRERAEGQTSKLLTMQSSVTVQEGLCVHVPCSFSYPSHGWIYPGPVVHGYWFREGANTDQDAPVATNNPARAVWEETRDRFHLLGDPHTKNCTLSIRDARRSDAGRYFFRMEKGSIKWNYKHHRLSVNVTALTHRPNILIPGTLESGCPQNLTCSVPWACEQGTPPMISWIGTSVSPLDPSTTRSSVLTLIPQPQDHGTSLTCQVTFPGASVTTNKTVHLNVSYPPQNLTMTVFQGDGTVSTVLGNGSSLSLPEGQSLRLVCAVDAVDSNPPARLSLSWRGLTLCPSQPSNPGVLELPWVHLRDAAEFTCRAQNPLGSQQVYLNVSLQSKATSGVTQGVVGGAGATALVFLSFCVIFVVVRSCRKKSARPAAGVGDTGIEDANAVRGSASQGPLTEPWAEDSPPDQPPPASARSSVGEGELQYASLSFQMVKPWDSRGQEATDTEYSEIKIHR
Protein translocase subunit SecA (Escherichia coli (strain K12)), sequence (P10408 whole entry): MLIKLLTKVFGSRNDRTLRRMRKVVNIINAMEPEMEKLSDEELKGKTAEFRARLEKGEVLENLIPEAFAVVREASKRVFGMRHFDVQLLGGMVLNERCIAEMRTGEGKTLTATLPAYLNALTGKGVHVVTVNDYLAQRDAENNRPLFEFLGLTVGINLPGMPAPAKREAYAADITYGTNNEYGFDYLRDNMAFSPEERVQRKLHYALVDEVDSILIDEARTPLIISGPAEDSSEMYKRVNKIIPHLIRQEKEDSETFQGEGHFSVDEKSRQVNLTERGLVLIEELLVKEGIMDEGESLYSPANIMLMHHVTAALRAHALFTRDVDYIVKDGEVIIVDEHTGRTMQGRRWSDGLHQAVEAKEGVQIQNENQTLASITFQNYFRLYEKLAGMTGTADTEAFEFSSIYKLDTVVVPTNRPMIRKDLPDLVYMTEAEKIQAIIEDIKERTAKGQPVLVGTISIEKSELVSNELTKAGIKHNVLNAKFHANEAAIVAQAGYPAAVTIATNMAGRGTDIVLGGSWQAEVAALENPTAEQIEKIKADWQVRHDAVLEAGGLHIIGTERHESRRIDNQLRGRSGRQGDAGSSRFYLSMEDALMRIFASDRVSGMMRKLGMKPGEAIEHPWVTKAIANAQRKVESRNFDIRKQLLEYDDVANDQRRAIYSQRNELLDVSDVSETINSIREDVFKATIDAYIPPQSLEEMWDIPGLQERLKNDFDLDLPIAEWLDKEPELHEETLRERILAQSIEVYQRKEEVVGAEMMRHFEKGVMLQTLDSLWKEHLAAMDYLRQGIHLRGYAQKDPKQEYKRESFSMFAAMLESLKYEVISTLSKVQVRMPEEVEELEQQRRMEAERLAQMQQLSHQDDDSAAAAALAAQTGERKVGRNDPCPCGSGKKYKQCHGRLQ

SMILES | Percent Effect [1] [%] | Percent Effect [2] [%] | Percent Effect [3] [%] | Percent Effect [4] [%] | Percent Effect (Trypanosoma cruzi) [%] | Percent Effect [5] [%] | Percent Effect [6] [%] | Percent Effect (Homo sapiens) [%] | Percent Effect [7] [%] | Percent Effect [8] [%] | Percent Effect [9] [%]
COc1cccc2ccn(CCC(=O)N3CCCC(C(=O)O)C3)c12 (stereo not drawn) | -7.04 | 21.1 | 5.95 | -0.508 | 3.8 | -1.18 | 14.1 | 6.03 | 2.13 | 10.4 | -7.67
O=C(NCc1ccco1)C1CCCN1Cc1nc(-c2ccco2)no1 (stereo not drawn) | -0.649 | 13.5 | 0.501 | -7.57 | -4.18 | 4.99 | 7.9 | 10.9 | 7.92 | 15.8 | -0.371
COc1cccc(F)c1C(=O)N1C[C@@H](CN(C)CCO)[C@@H](CO)C1 | -8.11 | 5.2 | -2.26 | 3.34 | -2.26 | -5.52 | 2.16 | -11 | 2.15 | 8.64 | -0.727
Cn1cnc2c1CCN(Cc1noc(-c3ccccc3)n1)C2 | -4.07 | 15.8 | -9.94 | 14.2 | 3.08 | -2.52 | 1.27 | -13.4 | 6.4 | 11.1 | 0.774
CS(=O)(=O)c1ccc(NC(=O)N2CCc3sccc3C2)cn1 | -2.17 | 10.8 | 4.69 | -4.04 | -3.71 | 1.67 | 18.3 | 63.4 | 5.94 | 11 | 13.6
COCCCNC(=O)CN(C)C(=O)c1cc(C)ccc1O | -3.14 | 16.2 | -6.15 | -4.94 | -5.48 | -0.924 | 7 | -3.62 | 3.96 | 15.8 | -7.89
CNC(=O)C1(CCCc2cccnc2)CCCCN1 (stereo not drawn) | -1.25 | 23 | 5.4 | -8.22 | 3.95 | 0.696 | 17.6 | 19 | 1.07 | 9.09 | -15.7
CCCNC(=O)Nc1cc2c(cc1SC)OCCO2 | -5.72 | 13.5 | -3.48 | 12.2 | 2.93 | 11.2 | 10.7 | -1.29 | 8.91 | 8.54 | -6.19

From ChEMBL document CHEMBL3988442, “University of Dundee, Small-Polar-MMV Screening Library” (2021)
